Screening data: PubChem, Sanford-Burnham Center for Chemical Genomics
CYP2C19 inh – blockers of cytochrome P450 2C19 activity – biochemical, luminescence, ADME assay, primary screen | inhibition, % at 5 µM | CYP2C19 Supersomes, luciferin-H EGE luminescence, 30 min | 96,000 tested, 21% active;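 active = CYP2C19 inhibition above a set limit at 5 µM in the primary screen, cut at about 50% in these data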;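 also: plate controls were negative control wells for no effect and 2.5 mM tranylcypromine positive control for full effect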
CYP2C19 act – human CYP2C19 activators, primary screen, biochemical, luminescence; Cytochrome P450 2C19 (Homo sapiens), P33261; recombinant CYP2C19, luciferin-H EGE luminescence; hits give high values; 0 = fully inhibited enzyme, 1 = untreated enzyme; activation factor at 5 µM; 96,000 tested, under 10 active;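 active = activation factor of at least 2 at 5 µM in the primary screen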;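 also: 0 = wells with 2.5 mM tranylcypromine and 1 = vehicle-only wells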
PLAP activator – PLAP enzyme activators, biochemical, luminescence, HTS. Alkaline phosphatase, placental type (Homo sapiens), P05187. purified PLAP enzyme, luminescent substrate read-out; hits give high values. activation fold at 20 µM. 96,000 tested, 1.2% active. AID 696, 2007; in the data active = activation fold above about 2
Target sequence (P05187 whole entry, looked up): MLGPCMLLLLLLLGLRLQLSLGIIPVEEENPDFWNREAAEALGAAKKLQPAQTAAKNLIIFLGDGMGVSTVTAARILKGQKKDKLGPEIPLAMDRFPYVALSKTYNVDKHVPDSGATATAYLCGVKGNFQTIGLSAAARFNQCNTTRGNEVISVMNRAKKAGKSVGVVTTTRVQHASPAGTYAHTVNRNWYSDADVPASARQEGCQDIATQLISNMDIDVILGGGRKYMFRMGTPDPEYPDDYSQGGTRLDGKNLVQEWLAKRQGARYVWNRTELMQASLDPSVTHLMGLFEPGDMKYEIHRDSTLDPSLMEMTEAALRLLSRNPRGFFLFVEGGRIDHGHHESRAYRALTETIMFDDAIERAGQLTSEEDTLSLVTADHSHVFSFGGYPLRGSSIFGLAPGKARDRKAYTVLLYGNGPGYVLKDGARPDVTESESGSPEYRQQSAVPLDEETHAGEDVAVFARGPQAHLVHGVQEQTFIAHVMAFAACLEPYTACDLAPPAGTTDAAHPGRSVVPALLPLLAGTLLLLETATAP
CYP2C9 act – human CYP2C9 activators, primary screen, biochemical, luminescence; Cytochrome P450 2C9 (Homo sapiens), P11712; recombinant CYP2C9, luciferin-H conversion; hits give high values; factor 1 = untreated enzyme, 0 = blocked; activation factor at 5 µM; 96,000 tested, 1.4% active; AID 1024, 2008;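 active = activation factor of 2 or more for CYP2C9 at a 5 µM dose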;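 also: 0 = sulfaphenazole-blocked wells and 1 = vehicle-only wells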
CYP2C9 inh – blockers of cytochrome P450 2C9 activity – biochemical, luminescence, ADME assay, primary screen; inhibition, % at 5 µM; AID 777, 2007; CYP2C9 Supersomes, luciferin-H conversion; 96,000 tested, 20% active;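 active = blocking of liver enzyme CYP2C9 beyond about 50% at 5 µM, limit read from the data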
* marks the source's active call; other numbers are inactive results. Hits are enriched below; roughly 31% of the tested compounds scored in any of these assays.

SMILES	CYP2C19 inh	CYP2C19 act	PLAP activator	CYP2C9 act	CYP2C9 inh
COC(=O)c1sc(NC(=O)c2ccc(Cn3cc(Cl)cn3)o2)c(C#N)c1C	46.9	0.5	1.4	0.3	74.9*
Cc1ccc(Cn2ccc(NC(=O)c3cc(CC(C)C)on3)n2)cc1	22.7	0.8	0.9	0.1	89.6*
O=C(CNC(=O)c1ccc(Oc2ccccc2)cc1)OC1CCCCC1=O (stereo not drawn)	10.7	0.9	1	0.9	11.8
Cc1noc(C)c1C(=O)N1CCN(Cc2ccccc2)CC1	91.2*	0.1	1	0.9	10.0
O=C(O)c1ccc(Sc2nnnn2-c2ccccc2)c([N+](=O)[O-])c1	-0.9	1	1.1	0.9	9.5
O=C(Nc1cccc2nsnc12)C1CC(=O)N(c2ccccc2)C1 (stereo not drawn)	81.5*	0.2	1.3	0.3	74.3*
CCOC(=O)C(=CNc1cc(C)nn1-c1ccccc1)C(=O)OCC	13.5	0.9	1.3	0.4	63.2*
CC(=O)N(CC(=O)O)c1ccccc1C(=O)O	-5.7	1.1	1	1.1	-6.3
CS/C(=N\S(=O)(=O)c1cccs1)Nc1ccc(N2CCOCC2)cc1	2.2	1	1	0.9	5.0
CCOC(=O)C1(P(=O)(c2ccc(Cl)cc2)c2ccc(Cl)cc2)CCC1	80.0*	0.2	1.4	0.7	28.6
Cn1ccnc1SCC(=O)c1ccc(Br)cc1	93.0*	0.1	0.9	0.8	15.4
CCCCc1c(O)c2ccccc2[nH]c1=O	26.1	0.7	1.2	0.9	13.3
Cn1c(-c2ccc(N)cc2)nc2ccccc21	11.0	0.9	0.9	0.9	8.1
Cc1ccccc1Nc1nc(-c2sc(NC(=O)c3ccccc3)nc2C)cs1	55.1*	0.4	1.1	0.9	10.3
c1ccc2c(Cn3nnc4ccccc43)cccc2c1	26.4	0.7	1	2.5*	-147.1
COc1ccc(-c2nnc(SCC(=O)N3CCCC(C)C3)o2)c(OC)c1 (stereo not drawn)	70.9*	0.3	1.6	0.8	19.8
CC(=O)Nc1cc(NC(C)=O)c2nc(N)sc2c1	-2.6	1	1	1.1	-5.5
COc1ccc(C(=O)NC2CCN(C(=S)Nc3cc(C)ccc3C)CC2)cc1	0.4	1	0.8	1.1	-10.1
Cc1ccc(-c2noc(CSc3nnc(Cc4ccccc4)n3-c3ccc(Cl)cc3)n2)cc1	84.5*	0.2	1.6	0.2	83.7*
COc1ccc(-c2cc(C3CCN(c4cc(Cl)nc(N)n4)CC3)[nH]n2)cc1	58.8*	0.4	1.3	0.8	23.9
COc1cccc(-c2nn3c(-c4cccc(C)c4)nnc3s2)c1	88.6*	0.1	1.1	0.2	76.4*
CCC(=O)N1CCc2cc(Br)cc(S(=O)(=O)NCc3ccco3)c21	52.7*	0.5	1.1	1.1	-6.7
C=CCNC(=O)C1=NOC(CNC(=O)c2c(-c3ccccc3Cl)noc2C)C1 (stereo not drawn)	3.1	1	1.2	1	0.4
C=CCn1c(SCc2csc(C)n2)nc2sc3c(c2c1=O)CCCC3	20.8	0.8	1.6	0.5	50.4*
O=C(/C=C\Nc1ccccn1)c1ccc(Cl)cc1	24.0	0.8	1.1	1.2	-23.6
SMILES	CYP2C19 inh	CYP2C19 act	PLAP activator	CYP2C9 act	CYP2C9 inh
O=C1Nc2ccccc2C12OCCCCO2	2.2	1	1.2	1.2	-16.8
O=C(OCc1ccccc1F)c1ccc2c(c1)-c1ccccc1C2=O	-9.8	1.1	1	1	-0.2
CCOC(=O)Cc1csc(NC(=O)c2sc3nc4ccc(CC)cc4cc3c2N)n1	41.2	0.6	1.1	0.4	62.6*
Cc1ccccc1CNC(=O)Nc1cccs1	72.0*	0.3	0.9	0.5	45.4
Cc1cc(C)nc(-n2nc(C)c3c(C)c(C)c(C)nc32)n1	-5.3	1.1	1.4	1	-0.4
CCOC(=O)C1CCN(c2c(Nc3ccc4c(c3)OCCO4)c(=O)c2=O)CC1	20.1	0.8	1	0.8	17.4
Cc1ccc(S(=O)(=O)N2CCC(C(=O)NCc3ccccc3Cl)CC2)cc1	18.4	0.8	1.1	1.4	-41.9
O=C(CCCN1C(=O)c2ccccc2C1=O)NCCC1=CCCCC1	19.0	0.8	1	0.4	61.5*
O=C(C1CCN(S(=O)(=O)c2cccc3cccnc23)CC1)N1CC=C(c2ccccc2)CC1	75.4*	0.2	1.4	1.3	-31.1
